The whole screen tested about 46,000 compounds, of which about 60 (0.1%) were called active. Inconclusive results (about 3%) are left out. Calls follow the shape of the dose curve; as a rule, active = well fitted inhibition curve with a large enough effect; inconclusive = small, poorly fitted or top-dose-only effect; inactive = no such curve, though single readings can be large or run the other way. What follows is part of a selection rich in actives, with near analogues and random picks from the rest.
Assay: Primary qHTS assay for Inhibitors of ovarian cancer metastasis using an organotypic tumor microenvironment (TME) model. Also: nearly all actives have a fitted effect of over 65% in size.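 As to Potency: count of GFP cancer cells still attached after washing and fixation.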
Conditions: SKOV3ip1-GFP adhesion/invasion on 3D omental model, fluorescence; series mostly up to 45.8 µM; activity change, negative = inhibition: at the top concentration
Excerpt: PI: Ernst Lengyel MD., Ph.D. Department of Obstetrics and Gynecology, Section of Gynecologic Oncology University of Chicago Medicine, Chicago, Illinois. The tumor microenvironment (TME) is a key determinant of metastatic efficiency. We performed a quantitative high-throughput screen (qHTS) of diverse medicinal chemistry tractable scaffolds (44,420 compounds) and pharmacologically active small molecules (386 compounds) using a layered organotypic, robust assay representing the ovarian cancer metastatic TME. This 3D model contains primary human mesothelial cells, fibroblasts, and extracellular matrix, to which fluorescently labeled ovarian cancer cells are added. Initially, 100 compounds inhibiting ovarian cancer adhesion/invasion to the 3D model in a dose-dependent manner were identified. Of those, eight compounds were confirmed active in five high-grade serous ovarian cancer cell lines and were further validated in secondary in vitro and in vivo biological assays. […] Specifically, NCGC00117362 and PP-121 inhibited ovarian cancer adhesion, invasion, and proliferation, whereas milciclib inhibited ovarian cancer invasion and proliferation. […] To evaluate the clinical potential of NCGC00117362, structure - activity relationship studies were performed. […] The three compounds identified have promise as therapeutics for prevention and treatment of ovarian cancer metastasis.
PROTOCOL TABLE (as described by Inglese J, Shamu CE and Guy RK. 2007) SEQUENCE No. (e.g., 1, 2, 3, etc.); […] (e.g., Cells, Incubation, Reagent, etc.); VALUE; DESCRIPTION. 1; Cells; 4 uL; primary human omental fibroblast, black, clear bottom, low base, 1536-well Aurora assay plate. 2; Incubation; 48 hr; 37C. 3; Cells; 3 uL; 1,200 SKOV3ip1-GFP cells. 4; Compounds; 23nL; acoustic dispenser. 5; Incubation; 2 hr; room temperature. 6; Incubation; 16 hr; 37C. 7; Wash; 5 uL; 1x PBS. 8; Fixing; 5 uL; 4% paraformaldehyde (PFA). 9; Incubation; 15 min; room temperature 10; Wash, 5 uL; 1x PBS. 11; Detection; Fluorescence, excitation filter 488 nm, emission filter 509 nm. NOTES (numbers refer to Sequence numbers above) 1. For the 1,536-well format, 40 primary human omental fibroblasts and 400 mesothelial cells were seeded with 0.02 µg fibronectin and 0.02 µg collagen type I in 4 µL of growth media (2.3 mm2; Supplementary Fig. S1A). 2. Assay plates were incubated for 48 hours at 37 C. 3. After incubation, 1,200 SKOV3ip1-GFP were seeded in 3 µL of serum-free media (growth media minus FBS) on top of primary human omental cells. 4. Compounds or controls were added to each well immediately after the addition of the cancer cells. Compounds were screened in four doses (0.36-46 µmol/L), and the plates contained the positive control (Tomatine) in eight doses (0.035-75 µmol/L) and DMSO (equal volume controls) 5 - 6. The plates were incubated at room temperature for 2 hours and then at 37 degrees C for 16 hours. 7 - 10. Following incubation, the media were aspirated and each well washed with PBS (5 µL) and then fixed with 4% paraformaldehyde (PFA; 5 µL). After 15 minutes, the PFA solution was aspirated, PBS (5 µL) was added. 11. The number of GFP-labeled cells analyzed using a fluorescent cytometer TTP LabTech Acumen eX3 using 488 nm excitation filter and 509 nm emission filter. Data was normalized to the DMSO treated for negative and Tomatine treated wells for positive control. REFERENCES: Inglese J, Shamu CE and Guy RK, Reporting data from high throughput screening of small molecule libraries, Nature Chemical Biology, 2007, 3(8): 438-441. doi.org/10.1038/nchembio0807-438. Yasgar A, Shinn P, Jadhav A, Auld DS, Michael S, Zheng W, Austin CP, Inglese J and Simeonov A, Compound Management for Quantitative High-Throughput Screening. J. Assoc. Lab. Auto., 2008, 13: 79-89. doi: 10.1016/j.jala.2007.12.004.
Potency is read from the fitted curve at half-maximal effect.

Compound	outcome	Potency	activity change, negative = inhibition
COc1ccc(CCNC(=O)c2cnc3sc(N4CCCCCC4)nn3c2=O)cc1OC	inactive		
CC1=C(c2ccc(F)cc2)S(=O)(=O)N=C1N1CCC(C(=O)NCCc2ccccc2C)CC1			-4.77% (inactive)
CCOC(=O)c1c(NC(=O)c2cc(CC)on2)sc(C(C)=O)c1C			8.82% (inactive)
Cc1c(NC(=O)c2cc(=O)c3ccccc3o2)c(=O)n(-c2ccccc2)n1C	inactive		
COc1ccc(CN2CCc3nc(Nc4ccccc4)ncc3C2)c(OC)c1OC			-5.54% (inactive)
CC(=O)c1ccc(N2CCN(c3nc4c(S(=O)(=O)c5ccccc5)nnn4c4ccc(Cl)cc34)CC2)cc1			-7.59% (inactive)
Cc1nnc(SCC(=O)NCc2ccccc2Cl)c2nn(-c3ccccc3)c(C)c12			-12.7% (inactive)
CN(CC(=O)Nc1ccccc1F)S(=O)(=O)c1ccc2c(c1)c(=O)n(C)c(=O)n2C	inactive		
CCOc1ccc(NC(=O)CCc2c(C)nn(-c3ccc(N4CCCC4)nn3)c2C)cc1	inactive		
Cc1ccc(S(=O)(=O)N2CCC(C(=O)Nc3cc(C)ccc3C)CC2)cc1			-6.77% (inactive)
Cc1ccc(Nc2nc3ccccc3nc2-n2nc(C)cc2C)c(Cl)c1			-10.1% (inactive)
Cc1ccc(OC(=O)CSc2nnc(-c3cccs3)o2)cc1	inactive		
Cc1c(Cl)cccc1NC(=O)C1CCCN(c2ncnc3onc(C)c23)C1 (stereo not drawn)	inactive		
CCc1cccc(NC(=O)CN(c2ccc(C)c(C)c2)S(=O)(=O)c2ccsc2C(=O)OC)c1			1.97% (inactive)
COc1ccc(-c2cn3c(C)c(C(=O)Nc4cc(C)cc(C)c4)sc3n2)cc1		8.91 µM (active)	
O=C(CN1c2ccccc2S(=O)(=O)c2ccccc21)Nc1cccc(C(F)(F)F)c1	inactive		
CCOc1ccccc1N(C)C(=O)c1cc2c(s1)-c1ccccc1OC2			7.01% (inactive)
Cc1n[nH]c(C)c1S(=O)(=O)N1CCCC(C(=O)Nc2ccc(Br)cc2)C1 (stereo not drawn)			6.06% (inactive)
CCCCN(C)S(=O)(=O)c1ccc(C(=O)Nc2sc3c(c2C(N)=O)CC(C)(C)NC3(C)C)cc1	inactive		
Cn1c(=O)c2c(n3c4ccccc4nc13)NC(=O)CC2c1cccc(Cl)c1 (stereo not drawn)			-3.87% (inactive)
Cc1cccc(NC(=O)c2cc3c(C)nn(-c4ccccc4)c3s2)c1			-4.51% (inactive)
COC(=O)c1ccc(OC)c(Cn2c(=O)n(Cc3ccccc3)c(=O)c3c2c2cc(OC)ccc2n3C)c1			0.627% (inactive)

Compound	outcome	Potency	activity change, negative = inhibition
COC(=O)c1cc(NC(=O)c2sc3ccccc3c2Cl)cc(C(=O)OC)c1			0.94% (inactive)
Cc1ccc(NC(=O)CCCn2c(=O)c3cccn3c3ccccc32)cc1Cl	inactive		
COc1ccc(-c2nc(CN3CCC(C(=O)NCCN(CC(C)C)CC(C)C)CC3)c(C)o2)cc1OC			3.13% (inactive)
CCCCNC(=O)C1CCCN(c2nnc(C)c3c(C)n(-c4ccc(Cl)cc4)nc23)C1 (stereo not drawn)			4.38% (inactive)
CCOc1cc(C2C(C(=O)OC)=C(C)NC3=C2C(=O)c2ccccc23)ccc1O (stereo not drawn)			-5.14% (inactive)
Cc1nc2c(-c3ccccc3)c(C)nn2c(C)c1CCC(=O)NCCc1ccccc1			5.93% (inactive)
CCN(CC)CCNC(=O)c1c(C)[nH]c(C=C2C(=O)Nc3ccc(F)cc32)c1C			-23.8% [at 92.2 µM] (inactive)
COc1ccc(NC(=O)C(=O)NCc2ccco2)cc1			-4.16% (inactive)
COc1ccc2oc(=O)c(-c3cn4c(n3)sc3cc(OC)ccc34)cc2c1			-7.31% (inactive)
CC(=O)OC[C@@H]1O[C@@H](n2ccc(=O)[nH]c2=O)[C@H](OC(C)=O)[C@H]1OC(C)=O			4.32% (inactive)
CN1CCN(c2oc(-c3ccc(COc4ccc(Cl)cc4)o3)nc2C#N)CC1			3.31% (inactive)
CC(C)(C)OC(=O)N1CCC(c2c(C(=O)N3CCN(c4cccc(Cl)c4)CC3)cnn2-c2cccc(Cl)c2)CC1			14.1% (inactive)
COc1ccc(-c2[nH]c3c(c2-c2c(-n4cccc4)n(C)c(=O)n(C)c2=O)c(=O)n(C)c(=O)n3C)cc1			6.37% (inactive)
CC=CCC=CCCC(=O)[C@H]1O[C@@H]1C(N)=O			-0.0997% (inactive)
Cc1ccc(CSc2oc(-c3cccs3)nc2S(=O)(=O)c2ccc(C)cc2)cc1			2.23% (inactive)
CCOc1ccc(NC(=O)c2cc3c(=O)n(Cc4cccs4)ccc3nc2C)cc1			2.81% (inactive)
O=c1c(NCc2cccs2)nccn1-c1ccccc1	inactive		
COc1cc(NC(=O)c2nn(-c3ccc(C)cc3)c(=O)c3c2c2ccccc2n3C)cc(OC)c1OC			2.39% (inactive)
CCN(Cc1ccccc1)C(=O)CCS(=O)(=O)c1ccc2c(c1)oc(=O)n2C			8.58% (inactive)
CCc1ccccc1N1CC(c2nc3ccccc3n2CCCCOc2ccccc2)CC1=O (stereo not drawn)			1.09% (inactive)
COc1ccc(-c2cn3c(n2)sc2cc(C(=O)Nc4ccc(F)cc4)ccc23)cc1			5.93% (inactive)

Source: PubChem BioAssay AID1963576 (National Center for Advancing Translational Sciences (NCATS), 2024)
